# The supplement of paper PMC10723795
# ± gives the standard deviation of the averaged measurements.
# What was measured:
# DLD1 = experiment: nucleolar normality score relative to DMSO (fraction of DMSO control); RPE1 is a non-cancer human cell line; higher = more normal nucleoli (less nucleolar stress)
# Method: (§1)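 Selected screen hits were validated in hTERT lines (BJ5TA, CHON-002, RPE1) and cancer lines (DLD1, HCT116). Cells were immunostained for nucleolin and UBF and the nucleolar normality score was measured per field of view, with 4 fields per drug. Scores are normalized to each cell line's own DMSO control. Dose and time are not stated for this panel.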
# HCT116 = experiment: as above
# Method: as §1
SMILES,nucleolar normality score (DLD1),nucleolar normality score (HCT116)
Cc1nc(-c2cn3c(n2)-c2ccc(-c4cnn(C(C)(C)C(N)=O)c4)cc2OCC3)n(C(C)C)n1 [Taselisib],0.485 ± 0.067,0.588 ± 0.052
COC[C@H](NC(=O)c1cnc(C)s1)C(=O)N[C@@H](COC)C(=O)N[C@@H](Cc1ccccc1)C(=O)[C@@]1(C)CO1 [Oprozomib],0.471 ± 0.054,0.658 ± 0.046
CC(C)n1nc(-c2ccc3oc(N)nc3c2)c2c(N)ncnc21 [Sapanisertib],0.398 ± 0.035,0.549 ± 0.021
CN(C)CCNC(=O)c1cccn2c(=O)c3cc4ccccc4cc3nc12,0.173 ± 0.037,0.202 ± 0.013
COc1cccc2c1C(=O)c1c(O)c3c(c(O)c1C2=O)C[C@@](O)(C(=O)CO)C[C@@H]3O[C@H]1C[C@H](N)[C@H](O)[C@H](C)O1 [Doxorubicin],0.36 ± 0.056,0.253 ± 0.036
CC(C)c1cc(C(=O)N2Cc3ccc(CN4CCN(C)CC4)cc3C2)c(O)cc1O [Onalespib],0.363 ± 0.023,0.434 ± 0.027
CC(C)c1c2cc(-c3ccnc(NC4CCC(NC5CCOCC5)CC4)n3)ccc2nn1C (centres undefined),0.509 ± 0.046,0.507 ± 0.016
CC(C)C[C@H](NC(=O)[C@H](CCc1ccccc1)NC(=O)CN1CCOCC1)C(=O)N[C@@H](Cc1ccccc1)C(=O)N[C@@H](CC(C)C)C(=O)[C@@]1(C)CO1 [Carfilzomib],0.436 ± 0.059,0.574 ± 0.063
CN1CC[C@H](c2c(O)cc(O)c3c(=O)cc(-c4ccccc4Cl)oc23)[C@H](O)C1 [Flavopiridol],0.432 ± 0.076,0.452 ± 0.057
CCc1cnn2c(NCc3ccc[n+]([O-])c3)cc(N3CCCC[C@H]3CCO)nc12 [Dinaciclib],0.442 ± 0.09,0.428 ± 0.052
Cc1cnc(CNC(=O)c2c(=O)c3ccc(N4CCCN(C)CC4)nc3n3c2sc2ccccc23)cn1,0.224 ± 0.045,0.404 ± 0.19
C=CCNC1=C2C[C@@H](C)C[C@H](OC)[C@H](O)[C@@H](C)/C=C(\C)[C@H](OC(N)=O)[C@@H](OC)/C=C\C=C(/C)C(=O)NC(=CC1=O)C2=O,0.436 ± 0.052,0.462 ± 0.027
